Compound activity as filed in PubChem BioAssay.
Most compounds without a hit are left out; they make up all but 3.8% or so of the library.
Hsp70 activator: Hsp70 transcriptional activators, primary screen, cell-based, HeLa, Hsp70 promoter luciferase, luminescence, 10 µM | HeLa Hsp70 promoter luciferase reporter; scaled: vehicle 0, proteasome-inhibitor control 100% | actives 0.04% (n = 200,000) | AID 1203, 2008 | activation, % at 10 µM;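 active means activation above the mean across all tested compounds plus 3 SD, cutoff set per campaign, cut at about 5.5% in these data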
HSF-1 act: HSF-1 activators, primary screen, NIH3T3-HGL cells, MG132 stress, luminescence, single point. NIH3T3-HGL HSF-1 luciferase reporter, 8 h; 100% = twice DMSO control signal. activation, % at 9 µM. AID 504408, 2011. actives 1.7% (n = 300,000);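 active means mean replicate activation of at least 50% with a set share of replicates each reaching 50%; inconclusive means only one of those two conditions met; inactive means mean below 50% and too few replicates reaching it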
p-CIP stab down: p/CIP-EGFP fusion destabilizers, primary screen, fluorescence, F442A cells; Q05BA5; 16 h; decrease of EGFP signal, % at 10 µM; actives 0.01% (n = 290,000); AID 1984, 2009;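 active means EGFP signal decrease of at least 30% at 10 µM or well 3 SD below plate mean, unless failing retest; inactive means the rest, including hits failing retest or dose response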
HSF1 inhib: HSF1 inhibitors in luciferase reporter cells, primary screen, cell-based, NIH3T3, luminescence; activity change, negative = inhibition, % at 7.5 µM (by protocol); NIH3T3-HGL HSE-luciferase, MG132-induced, luminescence 8 h; active compounds read low; actives 0.77% (n = 300,000); AID 2098, 2009;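 active means more than half of replicate wells show activity change below -50%, luminescence cut by over half; inconclusive means some wells, but at most half, below -50%; inactive means no replicate well below -50%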;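 further: luciferase reports HSF-1 transcriptional activity via heat shock element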
NALP1 inh: NALP1 inflammasome inhibitors in reconstituted yeast, colorimetric, S. cerevisiae, triplicate retest. actives 0.61% (n = 280,000). inhibition, % at 10 µM. S. cerevisiae NALP1/ASC/caspase-1 growth, X-gal OD620, 72 h; in the data active means inhibition mostly above about 24%, no sharp cut-off; inactive means mostly below about 32%
HSP90 refold inh: HSP90 inhibitors, primary screen, cell lysate, luminescence; Heat shock protein HSP 90 (rabbit reticulocyte lysate; luciferase refolding); Rabbit reticulocyte lysate, luciferase refolding luminescence, 3 h; inhibition, % at 5.6 µM; actives 0.91% (n = 290,000);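 active means inhibition above the screen-wide mean plus 3 SD, computed separately per campaign, cut at about 16% in these data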;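 further: inhibitors lower the luminescence because luciferase stays unfolded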
Of the large screens only hits and unclear results are named; the others gave an inactive call.

O=C(Nc1ccncc1)Nc1cc(Cl)ccc1Cl	none (no result: Hsp70 activator)
Cc1cc(-c2nc3ncccc3o2)ccc1NC(=S)NC(=O)C(C)C	HSF-1 act 51.8
Cn1c(-c2nonc2N)nc2ccccc21	HSF1 inhib -74.0, NALP1 inh 28.9 (no result: Hsp70 activator)
N#Cc1cc([N+](=O)[O-])c(-n2nnc3ccccc32)c([N+](=O)[O-])c1	none
CN(C)/C=C/C(=O)c1ccc2noc(-c3cccc(F)c3)c2c1	none (no result: Hsp70 activator)
O=C(Nc1ccccc1O)c1cccc(S(=O)(=O)N2CCOCC2)c1	NALP1 inh 29
CCOc1ccc(NC(=O)N(CCN2CCOCC2)Cc2ccc3c(c2)CCCN3CC)cc1	none
COCCNC(=O)C1CCCN(S(=O)(=O)c2c(C)noc2/C=C/c2cccs2)C1 (stereo not drawn)	none (no result: Hsp70 activator, NALP1 inh)
NC1=NC(=O)/C(=C/c2cn(Cc3ccccc3)c3ccccc23)S1	HSF-1 act 60.2
Cc1ccc(S(=O)(=O)/C(=C/Cl)NC(=O)c2ccccc2)cc1	HSF-1 act 91
COc1cc(/C=N/Nc2nc3ccccc3[nH]2)cc(OC)c1O	HSF-1 act 149.4
CC1=C(C(=O)Nc2ccccn2)C(c2ccc(Cl)cc2)NC(=S)N1 (stereo not drawn)	HSF-1 act 64
CC(=O)c1cccc(NC(=S)NC(=O)C(C)C)c1	none
O=C(COc1ccc2c(c1)CCC2)NCc1ccccc1	none
Cc1onc(-c2ccccc2Cl)c1C(=O)N1CCN(c2nc3ccccc3s2)CC1	NALP1 inh 34
COc1ccc(S(=O)(=O)c2snnc2C)cc1	none (no result: Hsp70 activator)
O=C(CC12CC3CC(CC(C3)C1)C2)Nc1nncs1	none (no result: Hsp70 activator)
S=C(NCc1ccco1)N1CCN(C(c2ccccc2)c2ccccc2)CC1	HSF-1 act 58
COc1ccc(-c2cn3cc(C)ccc3n2)cc1OC	HSF-1 act 96
CCN(/C=N/c1sc2c(c1C#N)CCCCC2)CC	HSF-1 act 60
Clc1ccc(-c2cn3c(n2)SCC3)cc1	HSF-1 act 58.4
COc1ccccc1NC1=C(N2CCCCC2)C(=O)c2ccccc2C1=O	NALP1 inh 80
Nc1nnc(SCc2ccc([N+](=O)[O-])cc2)s1	none
CCOC(=O)c1c(C)sc2c1N(C(=O)CCl)c1cc(Cl)ccc1S2	HSF-1 act 79.3
Cc1cc2cc(CCNC(=O)c3cccs3)c(=O)[nH]c2cc1C	HSF-1 act 58.3
Cc1cc(C)c(N(C(=O)c2csnn2)C(C(=O)NC2CCCC2)c2ccncc2)c(C)c1 (stereo not drawn)	HSF1 inhib -76 (no result: Hsp70 activator)
CC(C)[C@H](NC(=O)[C@@H]1Cc2ccccc2CN1)C(=O)Nc1ccc2c(c1)OCCO2	none (no result: Hsp70 activator)
O=C(c1ccccc1-c1ncc[nH]1)N1CCCC(Nc2ccc(F)cc2)C1 (stereo not drawn)	none (no result: Hsp70 activator)
CN1CCN(S(=O)(=O)c2cccs2)CC1	none
COC(=O)C1=NN(C(=O)c2cccc(Br)c2)C(O)(c2ccc(Cl)cc2)C1 (stereo not drawn)	HSF-1 act 183.2
Cc1cc(C)c(NC(=O)CCN2C(=O)c3ccccc3S2(=O)=O)c(C)c1	none (no result: Hsp70 activator, p-CIP stab down, NALP1 inh, HSP90 refold inh)
COc1cccc(/C=N/Nc2ncnc(Cl)c2N)c1O	none
N#CC12CCCCC1CC1CCCCC1(C#N)N2Cc1ccccn1 (stereo not drawn)	NALP1 inh 37.5
COc1ccc(N(C(C)=O)C2C=CS(=O)(=O)C2)c(OC)c1 (stereo not drawn)	NALP1 inh 39
c1ccc(C(NCCNC(c2ccccc2)c2ccccc2)c2ccccc2)cc1	none (no result: Hsp70 activator)
O=C(O)c1ccccc1-c1ccccc1C(=O)Nc1ccc2c(c1)[nH]c(=O)c1ccccc12	none (no result: Hsp70 activator)
COc1ccc(Oc2ccc(NC(=O)c3ccccc3C)cc2)cc1	none
CN(C(=O)CCNC(=O)Cn1cnc2ccccc2c1=O)c1ccccc1F	HSF1 inhib -89 (no result: Hsp70 activator)
O=C(NCC(=O)N1CCC(Cc2ccccc2)CC1)c1ccc(Cl)cc1	none (no result: Hsp70 activator)
Cc1ccc(/C=N/Nc2nncn2N)cc1	HSF-1 act 74 (no result: Hsp70 activator)
Nc1nc(CSc2nnnn2-c2ccccc2)nc(N2CCCc3ccccc32)n1	none (no result: HSF-1 act, HSF1 inhib)
COCCNC(=S)N1CCc2cc(OC)c(OC)cc2C1c1cccs1 (stereo not drawn)	NALP1 inh 24
CCc1ccc(CN2CCCC(C(=O)Nc3ccc(-c4cscn4)cc3)C2)o1 (stereo not drawn)	none (no result: Hsp70 activator)
CN(CC(=O)Nc1ccccc1Cl)C(=O)CCc1nc2ccccc2c(=O)[nH]1	none (no result: Hsp70 activator, p-CIP stab down, NALP1 inh, HSP90 refold inh)
S=C(NC1CCCCC1)NC1CC2C=CC1C2 (stereo not drawn)	HSF-1 act 85.2 (no result: Hsp70 activator, NALP1 inh)
O=c1c2c(nc3cc(-c4cccc(F)c4)[nH]n13)CCC2	HSF-1 act 52.1
NNC(=O)c1ccc(COc2cccc3ccccc23)cc1	none
O=C(O)CCc1ccc(-c2ccc(Br)cc2)n1Cc1ccco1	HSF-1 act 116
Brc1ccc(-c2cn3c(n2)SCC3)cc1	HSF-1 act 62.6
CCOC(=O)N1CCN(C(=O)c2ccc3c(SCC(=O)O)c4c(nc3c2)CCCC4)CC1	none
O=C(NC(=S)Nc1cc([N+](=O)[O-])ccc1Cl)c1ccccc1	HSF-1 act 54
N/C(=N\OC(=O)c1cnn(-c2ccccc2)c1C(F)(F)F)c1ccc(C(F)(F)F)cc1	none (no result: Hsp70 activator)
COC(=O)c1nc(Cl)c(Cl)c(N)c1Cl	HSF1 inhib -72.5
COc1ccccc1-c1nnc(-c2ccc(N3CCOCC3)cc2)o1	HSF-1 act 59.3
O=C(COc1ccc(F)cc1)c1ccc2c(c1)CCCC2	HSF-1 act 78 (no result: p-CIP stab down, NALP1 inh)
Cc1nccn1C(c1ccccc1)c1ccccc1	none (no result: Hsp70 activator, p-CIP stab down, NALP1 inh, HSP90 refold inh)
Clc1ccc(-n2ncc3c(NCc4cccnc4)ncnc32)cc1Cl	none (no result: Hsp70 activator)
O=C(N/N=C/c1ccco1)C1(O)c2ccccc2-c2ccccc21	HSF-1 act 56 (no result: Hsp70 activator, NALP1 inh)
